ELG1 genotoxic: genotoxicity induction in ELG1-luciferase HEK293T cells | HEK293T ELG1-luciferase reporter, luminescence, 16 h | Potency, µM (top dose mostly 46 µM), for inactives: top-dose activity change, positive = activation, hits mostly activators | actives 1.3% (n = 330,000); note: % of control where 0% means no effect; nearly all actives have a fitted effect of over 60% in size
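DMSO vehicle served as control against compound-treated ELG1-luciferase HEK293T cells; exposure lasted 16 hr at 37 °C and 5% CO2, followed by ONE-Glo luminescence detection after 30 min.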
SMN2 splice enh: enhancers of SMN2 splice variant expression; HEK293 SMN2-luciferase splicing reporter, luminescence, 30-36 h; actives 2.8% (n = 210,000); Potency, µM (series often up to 46.1 µM), for the others: top-dose activity change, positive = activation, most hits filed as activators; note: % of control where 0% means no effect; nearly all actives have a fitted effect of over 55% in size
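HEK293 cells carry an SMN2 minigene-luciferase reporter in which exon 7 inclusion puts luciferase in frame. Cells were seeded at 2000 cells/well, attached for 10-12 hours, then exposed to compounds for 30-36 hours at 37C before ONE-Glo luminescence.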
Rab9 promoter act: activators of Rab9 promoter; Huh7 Rab9 promoter-luciferase reporter, luminescence, 24 h; Potency, µM (doses to about 9.22 µM), inactives show at the top dose activation, negative = inhibition, hits mostly activators; actives 2.8% (n = 320,000); note: % of control where 0% means no effect; nearly all actives have a fitted effect of over 60% in size
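Luciferase signal after 10 min detection reagent at ambient indicates Rab9 promoter upregulation; stably transfected Huh7 cells were treated 24 h with compound in DMSO at 37 °C, 5% CO2.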
ELG1 repair inh: blocks ELG1-dependent DNA repair in HEK293T cells; actives 2.3% (n = 330,000); Potency, µM (titrated, usually from 46.1 µM), inactives show at the top dose activity change, negative = inhibition, actives largely listed as inhibitors; AID 504467; HEK293T ELG1-luciferase reporter, luminescence, 16 h; DNA damage induced by 5-fluorouridine; note: % is set by controls: 0 for no effect and ±100 for the full control effect; nearly all actives have a fitted effect of over 55% in size
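Luminescence from the luciferase reporter, measured 30 min after ONE-Glo reagent at room temperature, was the read-out. Beforehand, 2,000 cells per well were exposed for 16 hr at 37 °C to 5-fluorouridine together with compound or vehicle.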
FLuc modulator: inhibits or activates purified firefly luciferase, miR-21 counter-screen. P08659. purified FLuc, Km substrates, luminescence inhibition. Potency, µM (highest dose often 57.5 µM), for inactives: at the highest dose activity change, negative = inhibition, actives largely listed as inhibitors. actives 6.9% (n = 360,000);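 note: plate controls were vehicle for no effect and reference inhibitor for full effect; nearly all actives have a fitted effect of over 55% in size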
Target sequence (P08659 whole entry, looked up): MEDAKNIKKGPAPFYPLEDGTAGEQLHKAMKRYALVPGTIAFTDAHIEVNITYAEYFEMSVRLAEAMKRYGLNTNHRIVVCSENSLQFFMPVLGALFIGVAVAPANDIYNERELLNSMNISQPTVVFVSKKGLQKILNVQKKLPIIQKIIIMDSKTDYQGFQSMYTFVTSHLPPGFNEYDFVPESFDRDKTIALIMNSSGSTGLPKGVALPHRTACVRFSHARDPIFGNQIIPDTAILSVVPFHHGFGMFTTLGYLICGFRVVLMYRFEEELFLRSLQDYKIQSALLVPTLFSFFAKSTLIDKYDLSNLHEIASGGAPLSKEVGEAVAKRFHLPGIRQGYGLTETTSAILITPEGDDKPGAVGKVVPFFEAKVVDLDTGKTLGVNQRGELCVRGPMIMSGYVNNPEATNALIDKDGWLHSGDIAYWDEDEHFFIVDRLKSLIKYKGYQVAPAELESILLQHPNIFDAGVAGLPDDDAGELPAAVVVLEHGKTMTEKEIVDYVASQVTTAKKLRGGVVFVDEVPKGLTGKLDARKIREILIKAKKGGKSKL
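Biochemical qHTS of compounds, final roughly 60 µM downward over six points, against 10 nM purified firefly luciferase using Km concentrations of substrates (10 uM D-luciferin, 10 uM ATP) in Tris acetate pH 7.5 buffer; luminescence output.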
NPC1 prom act: activates the NPC1 promoter; Huh7 NPC1 promoter luciferase reporter, 24 h; Potency, µM (top dose mostly 9.22 µM), for inactives: at the highest dose activation, actives largely listed as activators; actives 2.4% (n = 320,000); AID 485313; note: % of control where 0% means no effect; nearly all actives have a fitted effect of over 60% in size
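Compounds in DMSO were transferred onto Huh7 NPC1-luciferase reporter cells pre-incubated 2 h; after 24 h at 37 °C, Amplite reagent was dispensed and luminescence recorded 10 min later.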
Starred values were filed as active, the others as inactive; ? = inconclusive; . = no result given; [ ] = dose if it differs, or a comment. Shown are actives, neighbours in structure and some others; about 9.2% of the full set was active somewhere. Calls come from the whole dose curve; as a rule, active = well fitted curve in the direction sought with a large enough effect; inconclusive = small, poorly fitted or top-dose-only effect, or another doubt; inactive = no such curve, though single readings can be large; an effect the other way counts as inactive or inconclusive. Potency is the fitted concentration of half-maximal effect.

SMILES	ELG1 genotoxic	SMN2 splice enh	Rab9 promoter act	ELG1 repair inh	FLuc modulator	NPC1 prom act
Cc1ccc(NS(=O)(=O)c2cc(C(=O)Nc3cccc([N+](=O)[O-])c3)ccc2C)cc1	-6.8%	.	-3.0%	?	6.4%	-5.4%
COc1ccc(-c2ccc(/C=N/N3C(=O)C4C5C=CC(C6CC56)C4C3=O)o2)c([N+](=O)[O-])c1 (centres undefined)	-5.8%	-4.9%[1.84 µM]	-8.8%	18.4µM*	?	-7.5%
CC(C)(C)c1ccc(C(=O)CS(=O)(=O)c2ccccc2)cc1	?	3.3%	0.891µM*	?	2.13µM*	1.41µM*
CCC(CC)c1nnc(NC(=O)C23CC4CC(CC(NC(C)=O)(C4)C2)C3)s1	-4.6%	.	3.1%	-13.0%	3.1%	-2.1%
O=C(O)c1cccc(COc2ccccc2Cl)c1	.	0.0316µM*	0.891µM*	?	0.151µM*	?
O=C(Nc1nc2c(s1)C(=O)CCC2)c1ccccc1	?	1.58µM*	0.708µM*	?	2.69µM*	1.12µM*
Cc1oc(C(C)(C)C)cc1C(=O)Nc1ccc2c(c1)OCO2	-2.3%	.	18.5%	-0.9%	?	22.2%
Cc1ccc(S(=O)(=O)CC(=O)c2ccccc2)cc1	-0.2%	-4.8%	26.6%	12.6%	?	21.7%
O=C(Nc1ccc(SC(F)F)cc1)c1ccccc1F	?	17.8µM*	1.78µM*	?	13.5µM*	2.51µM*
CCn1cc(C(=O)NCCCOC(C)C)c(=O)c2cc(S(=O)(=O)N3CCc4ccccc4C3)ccc21	.	11.9%	.	.	-1.6%	.
CCc1ccc(NC(=O)C2=CC=CN3CCS(=O)(=O)N=C23)cc1	7.5%	.	-6.0%	?	15.1µM*	-0.5%
Cc1cc(OCC(=O)Nc2ccc3c(c2)OCCO3)cc(C)c1Cl	0.6%	10.2%	1.1%	4.9%	?	3.5%
COc1cccc(CN2C(=O)c3ccccc3C2C(=O)NCCc2ccccc2)c1 (centres undefined)	.	3.3%	.	.	-5.0%	.
FC(F)(F)c1ccc(-c2csc(-c3ccno3)n2)cc1	-1.1%	.	18.0%	13.1%	26.9µM*	10.7%
CCNc1ccccc(-c2ccc3ccccc3n2)c1=O	?	11.2µM*	?	?	12µM*	?
COc1ccc(CCNC(=O)c2ccc(Cl)cc2Cl)cc1	-3.2%	-16.7%	-2.1%	4.9%	16.9µM*	0.5%
O=C(COC(=O)c1c(F)cccc1F)NCc1ccc2c(c1)OCO2	1.6%	.	-7.8%	2.7%	.	-8.3%
O=C(NCC1CCCO1)c1csc(Nc2cccc3ccccc23)n1 (centres undefined)	?	.	-28.0%	?	21.3µM*	-30.1%
COCc1cc(=O)[nH]c(Nc2nc3ccc(C)cc3o2)n1	23.1µM*	5.5%	28.1%	?	16.9µM*	22.6%
Cc1ccc2c(c1)N(CCCC(=O)Nc1cccc(C(F)(F)F)c1)C(=O)CO2	-7.0%	-8.4%	2.8%	-24.8%	-1.4%	5.4%
CCOc1ccc(Br)cc1C1C(C(=O)OC)=C(C)NC2=C1C(=O)c1ccccc12 (centres undefined)	.	-3.7%	.	.	-14.4%	.
COc1ccc(C(=O)NCCNc2ccccc2[N+](=O)[O-])cc1	11.6µM*	11.2µM*	0.631µM*	?	4.78µM*	1.58µM*
O=C(NC(=S)NC1CCCCC1)c1ccc(F)cc1	?	.	3.98µM*	?	?	?
CCCCNC(=O)C1=C(N)C(C(=O)Nc2ccc(C)c(S(=O)(=O)N3CCCCC3)c2)SC1=Nc1ccc(C)cc1C (centres undefined)	-5.9%	-7.5%	-1.3%	-33.8%	1.9%	-2.6%
Cc1ccc2c(CC(=O)Nc3ccc(S(=O)(=O)N4CCC(C)CC4)cc3)coc2c1	.	-16.6%	.	.	1.4%	.
O=C(Nc1ccccc1C(=O)N1CCOCC1)c1noc2c1CCCC2	0.0%	9.4%	-3.4%	6.4%	-0.1%	2.9%
Cc1ccccc1CSc1nc2cccnc2n1Cc1ccc(C(=O)NCCc2cccs2)cc1	.	.	.	.	5.36µM*	.
Cc1ccc(-c2cn3nc(N4CCC(C(=O)Nc5ccccc5C)CC4)sc3n2)cc1	.	.	.	.	1.9%	.

Source: PubChem BioAssay (National Center for Advancing Translational Sciences (NCATS))
